# Screens as filed in PubChem.
# This is a sample that favours compounds with a hit; in the whole collection about 3.5% have one here.
# TRAIL sens C8: viability loss with TRAIL in NB7+C8 cells, primary screen, TRAIL sensitizer project, cell-based, ATPlite luminescence; inhibition (viability loss, TRAIL sensitization), % at 10 µM; hit rate 1% among 360,000; AID 624354, 2012;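 active means compounds causing at least 50% loss of cell viability in the single-dose screen, relative to plate controls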
# PPC-1+TRAIL kill: compounds killing PPC-1 cancer cells with TRAIL present, primary screen, TRAIL potentiator project, ATPLite luminescence, uHTS; PPC-1 cells + TRAIL, ATPLite viability luminescence; hit rate 0.41% among 220,000; AID 1443, 2008; cell killing (% activity), % at 4 µM or 5 µM;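 active means cell killing above 50% in the first pass at 4 µM, then a duplicate retest at 5 µM averaging 50% or more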
# TWEAK Fn14 block: inhibitors of TWEAK-Fn14 signaling, primary screen, luciferase reporter cells, uHTS; TWEAK-stimulated Fn14 reporter cells, luciferase luminescence, 8 h; inhibition, % at 10 µM; hit rate 2% among 360,000; in the data active means inhibition above about 50%
# TROY signal inh: inhibitors of TROY-driven NF-kB signaling, primary screen, Q293 LMP1-TROYcd cells, NF-kB luciferase, uHTS. hit rate 0.98% among 360,000. inhibition, % at 10 µM. Q293 LMP1-TROYcd NF-kB luciferase reporter, 4 h;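 active means compounds whose plate-normalised and pattern-corrected inhibition of the luciferase reporter signal at the single screening dose is 50% or more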
# HSP90 inh: HSP90 inhibitors, primary screen, cell lysate, luminescence; Heat shock protein HSP 90 (rabbit reticulocyte lysate; luciferase refolding); Rabbit reticulocyte lysate, luciferase refolding luminescence, 3 h; inhibition, % at 5.6 µM; hit rate 0.91% among 290,000; AID 1789, 2009;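 active means inhibition above the screen-wide mean plus 3 SD, computed separately per campaign, cut at about 16% in these data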;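 further: inhibitors lower the luminescence because luciferase stays unfolded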
# Platelet DG rel: inhibitors of platelet dense granule secretion, primary screen, cell-based, MLPCN, human platelets | human platelet-rich plasma, SFLLRN dense granule ATP release, luminescence | inhibition, %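 (compounds screened at 7.5 µM in platelet-rich plasma)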 | hit rate 0.22% among 300,000;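 active means mean replicate score, as percent of positive control, at or above 50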
# HSP90 confirm: HSP90 inhibitors, confirmation, cell lysate, luminescence; hit rate 64% among 2,300; AID 1846, 2009; shares compounds with HSP90 inh; inhibition, % at 5.9 µM; rabbit reticulocyte lysate, luciferase refolding luminescence, 3 h; in the data active means inhibition above about 18%
# luciferase ctr: firefly luciferase inhibitors, HSP90 counter-screen, confirmation, artefact control for HSP90 inhibitor project, biochemical, luminescence, triplicate; shares compounds with HSP90 inh; purified native firefly luciferase; inhibition, % at 5.9 µM; hit rate 48% among 2,300; AID 1847, 2009;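 active means inhibition above the mean inhibition of all tested sample wells plus 3 SD, cut at about 10% in these data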
# Target sequence (P08659 whole entry, looked up): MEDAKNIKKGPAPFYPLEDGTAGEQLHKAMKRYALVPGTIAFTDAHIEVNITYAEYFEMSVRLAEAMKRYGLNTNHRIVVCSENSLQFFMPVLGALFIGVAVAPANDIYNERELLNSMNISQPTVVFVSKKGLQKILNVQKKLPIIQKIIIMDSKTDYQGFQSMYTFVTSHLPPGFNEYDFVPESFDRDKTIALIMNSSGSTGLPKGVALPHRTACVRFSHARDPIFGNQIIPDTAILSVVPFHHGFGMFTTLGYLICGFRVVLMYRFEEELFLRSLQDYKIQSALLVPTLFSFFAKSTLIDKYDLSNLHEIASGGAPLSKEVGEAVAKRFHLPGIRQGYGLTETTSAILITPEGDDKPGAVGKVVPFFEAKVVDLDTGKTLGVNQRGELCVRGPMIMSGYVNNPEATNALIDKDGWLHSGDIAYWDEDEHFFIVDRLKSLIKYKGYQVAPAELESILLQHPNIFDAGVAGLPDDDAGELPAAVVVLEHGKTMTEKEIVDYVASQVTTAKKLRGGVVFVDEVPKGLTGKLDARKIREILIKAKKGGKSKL
# Numbers stand for hits; n = inactive; x = no result shown.
SMILES,TRAIL sens C8,PPC-1+TRAIL kill,TWEAK Fn14 block,TROY signal inh,HSP90 inh,Platelet DG rel,HSP90 confirm,luciferase ctr
O=C1C=CN2CCCCC2CC1 (stereo not drawn),n,x,n,n,x,x,x,x
Cc1cccc(-c2onc3ccc(C(=O)/C=C/N(C)C)cc23)c1,n,x,n,n,39,n,n,n
CC(=O)Nc1nc(=S)n(-c2ccccc2)[nH]1,n,n,n,n,n,n,x,x
O=C(Cc1ccc(Cl)c(Cl)c1)N1CCOCC1,n,x,n,n,n,n,x,x
CCC(=O)N1CCc2cc(S(=O)(=O)N(CC)c3cccc(C)c3)ccc21,n,n,n,n,61.7,n,n,n
CNCc1ccccc1OCc1ccccc1F,n,n,n,n,n,n,x,x
Cc1cc(N2CCC(C)CC2)n2ncc(-c3ccccc3)c2n1,n,n,83,84,45,n,59,56
CCN1CCN(Cc2ccc(NC(=O)c3ccc(C)c(NC(=O)c4ccno4)c3)cc2C(F)(F)F)CC1,n,n,n,n,x,n,x,x
Cc1nc(NC(=O)c2ccccc2)sc1-c1csc(Nc2cccc(F)c2)n1,x,n,x,x,37,n,28,n
COc1ccccc1Nc1nc(-c2sc(NC(=O)c3ccccc3)nc2C)cs1,n,n,n,n,47,n,24,n
Cc1ccc(-c2onc3ccc(C(=O)/C=C/N(C)C)cc23)cc1,n,x,n,n,61,n,n,n
CCn1c(=O)cc(OCC(=O)NCCc2ccc(OC)c(OC)c2)c2ccccc21,n,n,n,n,48,n,n,n
O=C(c1cc(COc2cccc(C(F)(F)F)c2)on1)N1C[C@@H]2CCC[C@H]1C2,n,x,n,n,n,n,x,x
Cc1cc(C(=O)COC(=O)c2ccccc2O)c(C)n1Cc1cccs1,89.9,n,102.2,64.0,82.2,n,86.4,84.5
CCc1ccc(C(=O)Cn2ccsc2=N)cc1,58.6,x,n,n,21.2,x,n,n
COc1ccc(OC)c(/C=N/Nc2nncn2/N=C/c2cc(OC)ccc2OC)c1,n,n,n,n,42.0,n,n,n
CC(C)(C)c1ccc(OCCC(=O)OCC(=O)NCc2ccccc2)cc1,n,x,n,n,x,n,x,x
CCN1CCN(c2oc(-c3ccc(OC)cc3)nc2C#N)CC1,n,x,n,n,n,n,x,x
O=[N+]([O-])c1ccc(/C=N/n2c(CO)nc3ccccc32)s1,n,n,n,n,n,n,x,x
O=C(NCCOc1ccccc1)c1ccc2c(c1)OCO2,n,n,94,63,48,n,71,67
COC(=O)c1ccccc1NC1=C/C(=N\S(=O)(=O)c2ccc(C(=O)O)cc2)c2ccccc2C1=O,69.0,x,93.9,n,77.4,n,92.1,n
CCCn1c(SCC(=O)NCCCN2CCCC2=O)nc2ccccc2c1=O,n,x,n,n,x,x,x,x
Cc1c(C(=O)N2CCc3ccccc3C2)sc2nc(-c3ccccc3)cn12,n,n,n,n,n,n,x,x
O=C(NCCc1ccccc1)c1ccc2c(c1)OCCCO2,92,x,101,84,95,n,95,90
c1ccc2[nH]c(N3CCOCC3)nc2c1,n,n,n,n,n,n,x,x
SMILES,TRAIL sens C8,PPC-1+TRAIL kill,TWEAK Fn14 block,TROY signal inh,HSP90 inh,Platelet DG rel,HSP90 confirm,luciferase ctr
S=c1[nH]nc(-c2ccc(Cl)cc2)n1Cc1ccccc1,n,n,n,n,45.6,n,n,n
COc1ccc(CCNC(=O)c2cccc(S(=O)(=O)N3CCCC3)c2)cc1OC,n,x,n,n,x,x,x,x
Cc1ccc2nc(NC(=O)CSCC(=O)OCC(=O)c3ccccc3)sc2c1,n,n,95.6,73.0,65.6,n,78.5,n
O=C(O)c1ccc(Nc2nc3c(s2)CCCC3)cc1,n,n,91,n,67,n,91,80
[O-]/[N+](=C\c1ccco1)c1ccc(Cl)cc1,n,x,n,n,42,n,82,n
Cc1ccc(S(=O)(=O)N2C[C@H]3[C@H]4C(=O)N(C5CCCCC5)C(=O)[C@H]4CC(=O)[C@H]3[C@@H]2c2ccccc2F)cc1,n,x,n,n,x,x,x,x
COc1ccccc1NC(=O)C(C)OC(=O)C1COc2ccccc2O1 (stereo not drawn),n,x,n,n,x,x,x,x
COc1ccc(C(=O)NCCN2CCC(n3c(=O)[nH]c4ccccc43)CC2)cc1F,n,x,n,n,x,x,x,x
O=C(CN1C(=O)COc2ccccc21)NC1CCCC1,n,x,n,n,n,n,x,x
C=CCOC(=O)c1sc(NC(=O)c2ccc(OC)cc2)nc1C,n,n,n,n,55,n,60,n
Cc1ccc2nc(NC(=O)CCCC(=O)O)sc2c1,n,n,86.3,66.2,16.9,n,24.0,n
COc1ccc(/C(C)=N/NC(=O)Cn2nc([N+](=O)[O-])cc2C)cc1,n,n,n,n,30,n,n,n
COc1ccc(CN2C(=O)[C@H]3Cc4c([nH]c5ccccc45)C(C)(C)N3C2=O)cc1,n,x,n,n,x,n,x,x
CC1CCC(NC(=O)c2ccc3c(c2)OCO3)CC1 (stereo not drawn),n,x,54,n,24,n,46,27
CCCCn1c(NC(=O)c2ccccc2Cl)c(C#N)c2nc3ccccc3nc21,n,n,n,76,59,n,46,n
COc1ccc(N2CCN(C(=O)CCNC(=O)Cn3ccc4ccccc4c3=O)CC2)cc1,n,n,n,n,n,n,x,x
Cc1ccc(C(=O)NCCc2ccccc2)cc1,64,x,97,67,62,n,78,74
COc1ccccc1NS(=O)(=O)c1ccc2oc(N)nc2c1,n,x,n,n,n,n,x,x
COc1cccc(Nc2nc(-c3sc(N)nc3C)cs2)c1,n,n,n,n,17,n,n,n
Cn1cc2cc(NC(N)=S)ccc2n1,n,n,n,n,n,n,x,x
Cc1onc(-c2ccccc2Cl)c1C(=O)N1CCN(C(=O)c2ccco2)CC1,n,n,n,n,27,n,n,n
NNC(=O)CNC(c1ccccc1)c1cc(Br)ccc1N (stereo not drawn),n,n,n,n,58.4,n,n,n
O=C1CCC(C(=O)N2CCC(CO)(Cc3ccc(Cl)cc3)CC2)=NN1,n,n,n,n,n,n,x,x
N/C(=N\NS(=O)(=O)c1ccccc1)c1ccccn1,n,x,n,n,x,n,x,x
COc1ccc(S(=O)(=O)/N=C2/C=CC(=O)C(C)=C2C)cc1,n,n,n,n,n,n,x,x
Cc1c(/C(O)=C2/C(=O)C(=O)N(CCN3CCOCC3)C2c2cccnc2)cnn1-c1ccccc1 (stereo not drawn),n,n,n,n,n,n,x,x
